From PubChem BioAssay (NCI)
Compounds without any hit were thinned out: in the full panel of roughly 83,000, 20% have a hit.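 Values shown are percent growth following 48 h exposure of cells in 96-well plates to a single concentration of compound; below 10 was considered active.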 A number with no mark means an inactive call. Calls of active or inactive are those of the source.

Assays:
Experiment in all cases: NCI-60 one-dose screen, 48 h (100 = growth as untreated, 0 = no growth, -100 = all killed)
Settings in all cases: 10 µM unless noted
[1] = system: RPMI-8226 leukemia
[2] = system: OVCAR-8 ovarian
[3] = system: OVCAR-5 ovarian
[4] = system: OVCAR-4 ovarian
[5] = system: IGROV1 ovarian
[6] = system: OVCAR-3 ovarian
[7] = system: HS 578T breast
[8] = system: NCI/ADR-RES ovarian
[9] = system: T-47D breast
[10] = system: BT-549 breast
[11] = system: MDA-MB-435 melanoma
[12] = system: SW-620 colon
[13] = system: MCF7 breast
[14] = system: HCT-116 colon
[15] = system: HCC-2998 colon
[16] = system: KM12 colon
[17] = system: SK-OV-3 ovarian

Structure (SMILES)	growth [1]	growth [2]	growth [3] [%]	growth [4]	growth [5]	growth [6]	growth [7]	growth [8]	growth [9]	growth [10]	growth [11]	growth [12]	growth [13]	growth [14]	growth [15] [%]	growth [16]	growth [17] [%]
Cc1ncc(C(=O)Nc2ccc(CN3CCN(C)CC3)c(C(F)(F)F)c2)cc1C#Cc1cnc2cccnn12	2.24% (active)	6.1% (active)	13.8	-17% (active)	5.84% (active)	-0.593% (active)	-15.5% (active)	8.62% (active)	40%	-10.8% (active)	-54.1% (active)	-5.14% (active)	2.92% (active)	0.541% (active)	11.1	-0.978% (active)	–
COc1cccc(-c2nc3sccn3c2-c2ccnc(NCCNS(=O)(=O)c3ccccc3)c2)c1	-27.1% (active)	13.9%	45.3	15.2%	25.5%	42.2%	–	6.38% (active)	-18.3% (active)	6.29% (active)	22.6%	40.8%	27.4%	18.5%	53.2	22.2%	42
O=C(/C=C/c1cccc(Cl)c1)c1ccc(O)c(CN2CCN(c3cc4c(cc3F)c(=O)c(C(=O)O)cn4C3CC3)CC2)c1	4.11% (active)	–	52.6	79.5%	48%	40.8%	41.3%	60.5%	44.9%	34%	44.7%	21.4%	28.3%	6.6% (active)	61.3	51.2%	79.8
COc1cccc(Nc2nc(SC)nc(-c3cccc([N+](=O)[O-])c3)c2C#N)c1	95%	36.4%	81.6	-1.38% (active)	74.7%	51.8%	–	70.2%	62.4%	96.1%	80.9%	75%	72.9%	28.2%	95.3	98.4%	–
